Consider 21 compounds from PubChem BioAssay (NCATS).

One test relates to CRL-7250. As to the kind of experiment: Cytotoxic Profiling of Annotated Libraries Using Quantitative High-Throughput Screening (AID 1296008). Also: potency is read from the fitted curve at half-maximal effect. As to max response: % is scaled to controls: 0 for no effect and ±100 for the full control effect. The following applies: Five cell lines viability, CellTiter-Glo ATP luminescence, 48-72 h; max response: stronger effect = lower value. An outline of the steps: (§1)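 Compounds were pin-transferred onto cells and incubated 48 or 72 hr at 37 degree Celsius, 95% humidity. CellTiter-Glo was added, plates sat 10 min at room temperature, then ATP-coupled luminescence was imaged as the viability read-out.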
For orientation: ATP-based viability assays read luminescence as a measure of living cells.

Another test concerns HEK293. The description is as above. The following applies: Five cell lines viability, CellTiter-Glo ATP luminescence, 48-72 h; max response: stronger effect = lower value. An outline of the steps: as §1
In test [1] the test system is HaCat. The test is described as above. The following applies: Five cell lines viability, CellTiter-Glo ATP luminescence, 48-72 h; max response: stronger effect = lower value. An outline of the steps:
as §1

A further test relates to NIH3T3. The test is described as above. The following applies: Five cell lines viability, CellTiter-Glo ATP luminescence, 48-72 h; max response: stronger effect = lower value. An outline of the steps: as §1
The test system of a further test is TAB109. As to the kind of experiment: qHTS profiling for inhibitors of Plasmodium falciparum proliferation (AID 504749).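 Also: 0% = DMSO vehicle and full inhibition = artemisinin control.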 The following applies: P. falciparum in erythrocytes, SYBR Green DNA, 72 h; series mostly up to 28.7 µM. In outline: (§2)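 Quantitative HTS: compounds pinned into medium, infected erythrocytes added (0.3% parasitemia, 2.5% hematocrit), 72 h culture at 37 C under 5% CO2. Saponin/Triton lysis with SYBR Green I, overnight RT, then fluorescence read.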

In another test the test system is TAB113. Described as above. The following applies: P. falciparum in erythrocytes, SYBR Green DNA, 72 h; series mostly up to 28.7 µM. An outline of the steps:
as §2

The next test has as its system TAB165. Described as above. The following applies: P. falciparum in erythrocytes, SYBR Green DNA, 72 h; series mostly up to 28.7 µM. In outline: as §2
The subject of the next test is KB-3-1. As to the kind of experiment: Cytotoxic Profiling of Annotated Libraries Using Quantitative High-Throughput Screening (AID 1296008). Also: potency is read from the fitted curve at half-maximal effect. As to max response: % is scaled to controls: 0 for no effect and ±100 for the full control effect. The following applies: Five cell lines viability, CellTiter-Glo ATP luminescence, 48-72 h; max response: stronger effect = lower value. In outline: as §1
Test [2] has as its system HACAT. Put plainly: qHTS assay to identify novel small-molecules to repurpose for Merkel cell carcinoma treatment (AID 1296009). The following applies: MCC and control cell lines, CellTiter-Glo viability, 72 h; at 44.8 µM (top of the series) unless noted. In outline:
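Viability readout: ATP luminescence (CellTiter-Glo) after 72 hr drug exposure at 37 degree celsius. Dose-response format was 8 points for NPC and 11 points for MIPE; data normalized to in-plate controls.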
In general terms: In qHTS, concentration-response curves come from the screen itself.

The subject of the next test is W2. As to the kind of experiment: qHTS profiling for inhibitors of Plasmodium falciparum proliferation (AID 504749).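 Also: 0% = DMSO vehicle and full inhibition = artemisinin control.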 The following applies: P. falciparum in erythrocytes, SYBR Green DNA, 72 h; series mostly up to 28.7 µM. In outline: as §2

Where “and” joins values, the source holds several entries; their conditions need not be identical. Identical values can stand only once. Results filed as inconclusive are left out. Values without a mark were called inactive. Calls of active or inactive are those of the source. Calls follow the shape of the dose curve; as a rule, active = well fitted inhibition curve with a large enough effect; inconclusive = small, poorly fitted or top-dose-only effect; inactive = flat fitted curve, though single readings scatter.
Also: nearly all actives have a fitted effect of over 60% in size.

As for `COc1c(C)cnc(Cn2cnc3c(Cl)nc(N)nc32)c1C`, the Potency with CRL-7250 is 935 nM (active); in the test with HEK293, 0.132 µM (active); in the test on HaCat [1], 296 nM (active); in the test on NIH3T3, 0.526 µM (active).

With `CN1CCN2c3ncccc3Cc3ccccc3C2C1` (stereo not drawn), the Potency result with TAB109, in the test on TAB113 and with TAB165 was “inactive” in each case. Also, the max response is -0.363% in the test with CRL-7250; -5% in the test with HEK293; -6.78% with HaCat [1]; -7.74% and 1.92% in the test on KB-3-1. The compound was classed as inactive in the test on NIH3T3.

In the case of `CCCCCCCCCCCCCC(=O)N[C@H](CO)[C@H](O)c1ccc([N+](=O)[O-])cc1`, the Potency in the test with CRL-7250 was 9350 nM (active); in the test with HEK293 it was 5.26 µM (active). In the test with KB-3-1, the max response was 5.57%.

Regarding `CCOC(=O)[C@H](CCc1ccccc1)N[C@@H](C)C(=O)N1CCCC1C(=O)O` (stereo partly drawn), the max response in the test on CRL-7250 is 3.69%; in the test on KB-3-1, 2.47%. Also, the compound was called inactive in the test on HEK293, with HaCat [1], in the test with NIH3T3 and with HACAT [2].

On to `COc1ccc(-c2nc3ccc(C4=NNC(=O)CC4C)cc3[nH]2)cc1` (stereo not drawn), for which the call in the test with CRL-7250 was inactive. Besides, the Potency in the test with HEK293 is 18.8 µM (active) and 23.1 µM (active). Besides, the max response in the test with KB-3-1 was -4.82%.

Turning to `CC(=O)N1CCN(c2ccc(OCc3nn(C)c(C)c3-c3cccc4c(CCCOc5cc(C)c(Cl)c(C)c5)c(C(=O)O)n(Cc5cccnc5)c34)cc2)CC1`, the results for the max response with CRL-7250 and in the test on KB-3-1 were 4.49% and 1.85%, respectively. Also, the outcome with HEK293 was “inactive; activator”. Also, the compound was classed as inactive in the test on HaCat [1], in the test on NIH3T3 and in the test on HACAT [2].

In the case of `CCC(c1ccc(O)cc1)C(CC)c1ccc(O)cc1` (stereo not drawn), the result in the test on CRL-7250, with HaCat [1], in the test on NIH3T3 and in the test with HACAT [2] was inactive. For the same compound, the results for the max response with HEK293 and in the test with KB-3-1 were -1.04% and 9.65%, respectively.

Take `N#Cc1c(N(CC(=O)O)CC(=O)O)sc(C(=O)O)c1CC(=O)O`: the Potency result in the test on TAB109, in the test with TAB113, with TAB165 and in the test on W2 was “inactive” each time. Further, the compound was classed as inactive in the test on CRL-7250, with HEK293, with HaCat [1] and with HACAT [2]. In addition, the max response with KB-3-1 was -1.51%; in the test on NIH3T3, -3.52%.

Turning to `O=C(c1ccc(C=Cc2n[nH]c3ccccc23)cc1)N1CCNCC1`, the max response in the test on CRL-7250 is -12.3%; in the test on HEK293, -9.22%. The Potency is 9350 nM (active) in the test with KB-3-1 and 2.35 µM (active) in the test on NIH3T3.

Take `Cc1ccc(C(=O)N(CCCN)[C@@H](c2oc3cc(Cl)ccc3c(=O)c2Cc2ccccc2)C(C)C)cc1`: the max response in the test with CRL-7250 is -26.7%. The Potency was 0.0662 µM (active) in the test with HEK293 and 0.8 nM (active) in the test with KB-3-1.

With `CC(C)n1c(C=C[C@H](O)C[C@H](O)CC(=O)O)c(-c2ccc(F)cc2)c2ccccc21`, the Potency is 2640 nM (active) with CRL-7250, 14.8 µM (active) in the test with HEK293, 11800 nM (active) with KB-3-1 and 16.6 µM (active) with NIH3T3.

Regarding `CCNC(=O)c1noc(-c2cc(C(C)C)c(O)cc2O)c1-c1ccc(CN2CCOCC2)cc1`, the Potency is 83.3 nM (active) with CRL-7250; 46.9 nM (active) and 9.2 nM (active) with HEK293; 469 nM (active) and 41.1 nM (active) in the test with HaCat [1]; 264 nM (active) and 51.7 nM (active) in the test on NIH3T3.

As for `N#CC(c1ccc(Cl)cc1)c1c(Cl)cc(-n2ncc(=O)[nH]c2=O)cc1Cl` (stereo not drawn), the Potency entry with TAB109, in the test on TAB113, in the test with TAB165 and in the test on W2 was “inactive” throughout. Also, the max response in the test with CRL-7250 was -3.43%; in the test with HEK293, -4.97%; in the test on KB-3-1, 0.338%; in the test on NIH3T3 it was -0.315%. Also, the outcome in the test on HaCat [1] and in the test with HACAT [2] was inactive.

On to `O=C(O)C1=NC(C(=O)O)CC(C=CN2c3cc(O)c(OC4OC(CO)C(O)C(O)C4O)cc3CC2C(=O)O)=C1` (stereo not drawn), for which the call in the test on CRL-7250, in the test on HEK293, in the test with HaCat [1] and in the test with HACAT [2] was inactive. The figures for the max response in the test on KB-3-1 and with NIH3T3 were 2.69% and 3.64%, respectively.

Consider `Cn1cnc(-c2cc3nccc(Oc4ccc(NC(=S)NC(=O)Cc5ccccc5)cc4F)c3s2)c1`, for which the Potency was 26400 nM (active) with CRL-7250; 23.5 µM (active) in the test with HEK293; 11.8 µM (active) and 13 µM (active) in the test with NIH3T3.

Regarding `CCCCC[C@H](O)C=C[C@H]1[C@H](O)CC(=O)[C@H]1CCCCCCC(=O)O`, the max response was -0.21% with CRL-7250, -1.7% in the test with HaCat [1], -2.88% in the test with KB-3-1 and -0.203% with NIH3T3.

For the compound `CCC(=C(c1ccc(O)cc1)c1ccc(OCCNC)cc1)c1ccccc1`, the values for the max response with CRL-7250 and with HaCat [1] were -6.43% and -11.9%, respectively.

Take `FC(F)(F)c1ccc(C=Cc2nc(COc3ccc(CCCCn4ccnn4)cc3)co2)cc1`: the Potency with CRL-7250 is 13.2 nM (active); in the test with HaCat [1], 7430 nM (active). In addition, the max response in the test on KB-3-1 was -26.9%; with NIH3T3 it was -14.8%.

Take `CC[C@]1(O)C[C@H]2CN(CCC3=c4ccccc4=N[C]3[C@@](C(=O)OC)(c3cc4c(cc3OC)N(C)[C@H]3[C@@](O)(C(N)=O)[C@H](O)[C@]5(CC)C=CCN6CC[C@]43[C@@H]65)C2)C1`: the Potency with CRL-7250 was 93.5 nM (active); in the test with KB-3-1, 5.9 nM (active). Moreover, in the test on HaCat [1], the max response is -10.4%.

Take `CCC(=O)OCC(=O)[C@@]1(OC(=O)CC)[C@@H](C)C[C@@H]2[C@H]3CCC4=CC(=O)C=C[C@]4(C)[C@@]3(F)[C@@H](O)C[C@@]21C`: the max response with CRL-7250 is -3.82%; with HaCat [1], -0.0521%; in the test on NIH3T3, 0.981%. For the same compound, the outcome with KB-3-1 was inactive.

Regarding `CC1CCN(c2cc(N3CCN(C)CC3)ccc2NC(=O)c2cc(C#N)c[nH]2)CC1`, the call with CRL-7250, in the test on HaCat [1] and with HACAT [2] was inactive. Moreover, the max response in the test on HaCat [1] was 2.9%; in the test on KB-3-1 it was 9% and 4.39%; in the test with NIH3T3, 3.51% and 0.269%.
